Assay outcomes from PubChem BioAssay.
Shown are actives, neighbours in structure and some others; about 1.8% of the full set was active somewhere.
HEK293 tox – cytotoxic in the GLP-1 receptor inverse agonist counter-screen; HEK293 cAMP-luciferase reporter cells, luminescence, 24 h; Potency, µM (doses to about 38.3 µM), hits mostly inhibitors; 410,000 compounds, 0.13% hits;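 further: loss of luciferase light is scored as toxicity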
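To flag toxic compounds, the library was rerun on cells for 24 hr at 37 deg C and 5% CO2. Viability-linked luminescence was captured 12 min after adding luciferase detection reagent.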
PTHR1 agonist – activates the human parathyroid hormone receptor PTHR1. HEK293 GP2 PTHR1 cells, GloSensor cAMP luminescence, 1 h. Potency, µM (series often up to 115 µM), hits mostly activators. 410,000 compounds, 0.075% hits. AID 743266; further: nearly all actives have a fitted effect of over 55% in size
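HEK-293-derived GP2 cells expressing PTHR1 and a GloSensor cAMP reporter, 3,000/well, plated overnight, given luciferin plus IBMX (each 0.5 mM as added) for 1 h at 37 °C, then compound for 1 h at 37 °C. Luminescence was read after 15 min at room temperature.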
KAT2A inh – GCN5L2 (KAT2A) acetyltransferase inhibition | Q92830 | GCN5L2 HAT assay, ThioGlo1 CoA-SH fluorescence | Potency, µM (titrated, usually from 58.9 µM), actives largely listed as inhibitors | 390,000 compounds, 0.21% hits
Target sequence (Q92830 whole entry, looked up): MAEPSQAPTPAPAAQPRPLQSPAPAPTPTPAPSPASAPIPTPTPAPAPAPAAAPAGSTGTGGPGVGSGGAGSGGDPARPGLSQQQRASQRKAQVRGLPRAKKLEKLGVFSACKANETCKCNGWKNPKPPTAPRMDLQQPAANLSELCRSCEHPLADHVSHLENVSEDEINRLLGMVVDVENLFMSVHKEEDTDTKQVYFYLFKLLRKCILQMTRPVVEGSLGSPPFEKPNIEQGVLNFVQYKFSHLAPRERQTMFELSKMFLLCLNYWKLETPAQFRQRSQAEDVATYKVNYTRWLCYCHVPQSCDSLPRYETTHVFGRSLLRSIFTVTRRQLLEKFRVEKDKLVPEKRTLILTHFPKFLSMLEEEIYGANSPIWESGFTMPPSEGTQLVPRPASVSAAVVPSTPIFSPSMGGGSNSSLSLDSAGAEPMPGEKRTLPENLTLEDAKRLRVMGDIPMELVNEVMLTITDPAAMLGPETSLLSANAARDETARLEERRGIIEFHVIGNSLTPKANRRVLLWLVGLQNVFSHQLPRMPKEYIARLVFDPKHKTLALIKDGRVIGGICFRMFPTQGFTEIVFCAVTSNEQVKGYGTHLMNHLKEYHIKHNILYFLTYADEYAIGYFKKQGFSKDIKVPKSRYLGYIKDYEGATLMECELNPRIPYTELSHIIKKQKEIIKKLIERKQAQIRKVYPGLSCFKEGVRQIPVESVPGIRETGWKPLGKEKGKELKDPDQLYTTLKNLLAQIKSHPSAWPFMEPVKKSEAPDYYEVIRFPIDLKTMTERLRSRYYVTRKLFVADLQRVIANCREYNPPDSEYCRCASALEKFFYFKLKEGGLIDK
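Preincubate 20nM GCN5L2 with compound 15 min, RT → add 50uM ThioGlo1 + 75uM H3(1-25) + 70uM acetyl-CoA → read fluorescence 0 and 20 min. Primary qHTS; fluorescent artifacts likely.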
GLP-1R agonist – agonists of human GLP-1 receptor | P43220 | HEK293 GLP-1R CRE-luciferase, luminescence, 4-6 h; cells express a hypersensitive GLP-1R form | Potency, µM (top dose mostly 45.6 µM), most hits filed as activators | 380,000 compounds, 0.007% hits
RGS4 inh – inhibitors of human regulator of G protein signaling 4. Transcreener GDP fluorescence polarization, RGS4-accelerated GTP hydrolysis. Potency, µM (top dose mostly 114 µM), hits mostly inhibitors. 390,000 compounds, 0.039% hits. AID 504845; further: nearly all actives have a fitted effect of over 75% in size
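MLSMR compounds (23 nl, pin-transferred) preincubated 10 min at room temperature with a 500nM (2x) first reagent, then RGS4 at 900nM (2x) plus Transcreener GDP mix added; fluorescence polarization (620/688 nm) read before and after 90 min at 30 °C.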
GLP1R inv ag – acts as inverse agonist at human GLP-1 receptor; AID 624417; HEK293 GLP-1R CRE-luciferase, luminescence, 24 h; GLP-1R form is constitutively active; Potency, µM (titrated, usually from 38.3 µM), most hits filed as inhibitors; P43220; 410,000 compounds, 1.6% hits; further: nearly all actives have a fitted effect of over 55% in size
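Seeding at 200 cells/uL, 12 h culture, 24 hr compound treatment, then luciferase reagent and a luminescence read; cells are HEK293 stably expressing a constitutively active GLP-1R plus cAMP-responsive luciferase.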
Numbers stand for hits; . = inactive; ? = inconclusive; / = not tested or not shown; ! = a repeat was not active; [ ] = another dose, or the depositor's remark. The call rests on the fitted dose curve; in most records, active means well fitted curve in the direction sought with a large enough effect; inconclusive means small, poorly fitted or top-dose-only effect, or another doubt; inactive means no such curve, though single readings can be large; an effect the other way counts as inactive or inconclusive.

SMILES	HEK293 tox	PTHR1 agonist	KAT2A inh	GLP-1R agonist	RGS4 inh	GLP1R inv ag
c1ccc2c(c1)OC(CCCN1CCCCC1)c1ccccc1S2 (stereo not given)	.	.	.	.	.	7.9µM
O=C(CC(c1ccccc1)c1cc(Br)ccc1O)NCc1ccco1 (stereo not given)	.	.	.	.	.	11µM
CCCCN(C(=O)C1CCN(C(=O)c2ccccc2C)CC1)c1c(N)n(CC(C)C)c(=O)[nH]c1=O	.	?	/	.	.	.
CCOC(=O)C1CCC(CN(Cc2ccc(OC)cc2)S(=O)(=O)c2ccc(F)c(C(=O)Nc3c(C)cccc3C)c2)CC1 (stereo not given)	.	.	.	/	.	2µM
COc1ccc(CCNC(=O)c2cc(S(=O)(=O)N(C)c3ccccc3)ccc2Cl)cc1	.	.	.	.	?	?
CC(C)Cn1c(N)c(C(=O)COC(=O)c2ccc(Br)cc2)c(=O)n(C)c1=O	.	.	.	.	.	10µM
C=CCNc1oc(-c2cccs2)nc1S(=O)(=O)c1ccccc1	.	.	.	.	.	.
Cc1ccccc1OCc1nc2ccccc2c(=O)n1/N=C/c1c[nH]c2ccccc12	?	.	.	.	.	?
COc1ccc(Nc2nc3c(S(=O)(=O)c4ccccc4)nnn3c3ccc(Cl)cc23)cc1OC	.	.	.	/	.	.
COc1ccc(S(=O)(=O)Nc2ccc(-c3ccc4nncn4n3)cc2)c(OC)c1	.	.	.	.	?	.
Cc1ccccc1CN1CCc2c(OCC(=O)N3CCCc4ccccc43)cccc2C1=O	.	.	.	.	.	10µM
CCN(CC)C(=S)NC(=O)c1ccc(F)cc1	3.55µM	.	.	.	.	?
OC(COc1c(F)cc(Br)cc1F)CN1CCc2ccccc2C1 (stereo not given)	.	.	.	.	.	?
O=C(COC(=O)c1ccc(Cl)cc1)NC(=O)NC1CCCC1	.	.	.	.	.	.
COc1ccc(-c2nsc3c(N4CCCCC4C)ncnc23)cc1 (stereo not given)	.	.	.	.	.	0.282µM
CC(=O)C[C@H]1SC[C@@H](C(C)C)N1S(=O)(=O)c1ccc(C)cc1	.	.	/	/	/	.
CCN1C(=O)c2ccccc2C1Nc1cccc(OCCN2CCCCC2)c1 (stereo not given)	/	/	/	.	/	/
CCn1ccc2cc(S(=O)(=O)N3CCC(C(=O)NCC(C)c4ccccc4)CC3)ccc21 (stereo not given)	.	.	.	/	.	.
Cc1cccc(N2CCN(C(=O)C3CCCN(S(=O)(=O)c4c(C)noc4C)C3)CC2)c1C (stereo not given)	.	.	/	.	.	7.9µM
CCOC(=O)c1ccc(N2C(=O)c3[nH]nc(-c4ccc(C)cc4)c3C2c2cccs2)cc1 (stereo not given)	?	.	.	.	.	8.91µM
S=C(Nc1cccc(Cl)c1)N(CCCN1CCCC1)Cc1cccn1Cc1ccc(Cl)cc1	?	.	.	.	.	?
COc1ccc(Cl)cc1NC(=O)Cn1c(=O)n(-c2ccc(C)cc2)c(=O)c2ccc(C(=O)NCc3ccccc3Cl)cc21	.	.	.	.	.	.
CN(C)CC/C=C1\c2ccc(F)cc2Sc2cc(F)c(Cl)cc21	?	.	/	.	.	7.9µM
COc1cc(/C=C/C(=O)OCC(=O)Nc2ccc3[nH]c(=O)[nH]c3c2)ccc1OC(F)F	.	.	/	.	/	.
COc1ncc2nc(-c3cccs3)c(=O)n(CCC#N)c2n1	/	/	35.5µM	/	/	/
SMILES	HEK293 tox	PTHR1 agonist	KAT2A inh	GLP-1R agonist	RGS4 inh	GLP1R inv ag
COCCNC(=O)C(=O)NCC1OCCN1S(=O)(=O)c1cc(F)ccc1F (stereo not given)	.	.	/	.	.	.
C[C@H](Cc1nc2c(cnn2-c2ccccc2Cl)c(=O)[nH]1)C(F)(F)F	/	/	.	/	/	/
COc1ccc(OC)c(NC(=O)CSC2=Nc3ccccc3C3=NC(CC(=O)NCc4ccco4)C(=O)N23)c1 (stereo not given)	.	.	.	/	.	11.2µM
Cc1cc(N/N=C/c2ccccc2)nc(NCc2ccccc2)n1	.	.	.	.	.	?
COCCNC(=O)CN1C(=O)/C(=C/c2ccccc2)Oc2ccc(C(C)(C)C)cc21	.	.	.	.	.	?
Cc1cccc(N2CCN(S(=O)(=O)c3cc(-c4cc(C)no4)ccc3C)CC2C)c1 (stereo not given)	.	.	.	.	.	3.98µM
OC[C@@H]1OC(O)[C@H](O)[C@H](O)[C@H]1O (stereo not given in full)	/	/	.	/	/	/
COc1ccc(C(CNC(=O)c2cccc(S(=O)(=O)Nc3ccc(F)cc3)c2)N2CCCC2)cc1 (stereo not given)	.	.	/	.	.	10µM
O=C1C(Cc2ccccc2)Nc2ncnc(N3CCCCC3)c2N1Cc1ccc(Cl)cc1 (stereo not given)	.	.	.	.	.	13µM
C/C=C/C=N/Nc1nc(C)cc(=O)[nH]1	.	.	.	.	.	.
CC(C)(C)c1ccc(N2C[C@@H](COc3ccc(C(=O)O)cc3)CC2=O)cc1	/	/	.	/	/	/
Cc1cc(C)cc(NS(=O)(=O)c2ccc(-c3cc(C)no3)cc2)c1	.	.	.	/	.	3.55µM
CCOC(=O)C1CCC(CN(Cc2ccc(OC)cc2)S(=O)(=O)c2ccc(F)c(C(=O)Nc3cc(Cl)ccc3OC)c2)CC1 (stereo not given)	.	.	.	/	.	?
O=C(O)c1cccc(Nc2ncnc3ccc(Br)cc23)c1	.	8.91µM!	.	.	.	.
C=C(C1=CCN(S(=O)(=O)C(C)(C)C)[C@@H]1CCO)c1ccccc1	.	.	/	.	.	7.94µM
CC(c1ccccc1)N(CCC(c1ccccc1)C1CCOC(C)(C)C1)C(=O)c1ccco1 (stereo not given)	.	.	.	.	.	10µM
COc1ccccc1CNC(=O)C1(NC(=O)Nc2ccc(C)cc2)CCCCC1	.	.	.	.	.	8.91µM
CC(=O)N1c2cc3ccccc3cc2N(C(C)=O)c2cc3ccccc3cc21	.	.	/	.	.	.
